Screening data: PubChem, National Center for Advancing Translational Sciences (NCATS)
D1 agonist: Allosteric Agonists of the Human D1 Dopamine Receptor: qHTS; D(1A) dopamine receptor (Homo sapiens), P21728; HEK293 T-REx D1 cells, calcium flux, agonist mode; activation, % at 2 µM; 1% of 360,000 active; note: 0% is about no effect
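Agonism was scored from calcium flux recorded over 180 s (1 read/s) after pintool compound addition, following a 10-cycle baseline. Cells were inducible force-coupled HEK293 TREx D1, plated overnight at 30 C and loaded with no-wash calcium dye.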
TRHR agonist: qHTS for Small Molecule Agonists and Allosteric Enhancers of Human TRH Receptor: Primary Screen for Agonists. Thyrotropin-releasing hormone receptor (Homo sapiens), P34981. TRHR cells, calcium flux fluo-8, FDSS agonist mode. activation, % at 2 µM. 0.18% of 360,000 active; note: 0% is about no effect
Target sequence (P34981 whole entry, looked up): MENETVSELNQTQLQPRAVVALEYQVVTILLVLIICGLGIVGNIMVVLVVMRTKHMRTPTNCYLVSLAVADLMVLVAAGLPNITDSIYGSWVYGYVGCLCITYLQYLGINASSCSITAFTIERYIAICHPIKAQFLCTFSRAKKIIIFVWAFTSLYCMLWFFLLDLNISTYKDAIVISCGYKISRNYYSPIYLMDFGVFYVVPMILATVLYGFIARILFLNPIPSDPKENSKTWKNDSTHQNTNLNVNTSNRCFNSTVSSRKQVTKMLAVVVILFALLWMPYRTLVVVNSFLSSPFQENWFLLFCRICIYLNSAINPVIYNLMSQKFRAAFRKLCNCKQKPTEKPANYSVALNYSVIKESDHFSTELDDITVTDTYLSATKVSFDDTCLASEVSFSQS
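Read-out: compound-evoked intracellular calcium rise in TRHR cells, fluo-8 dye, kinetic FDSS fluorescence at 1 s/cycle following a 10-cycle baseline. Cells cultured overnight before dye loading (30 min–1.5 h, RT).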
D1 antag: Antagonist of Human D 1 Dopamine Receptor: qHTS | D(1A) dopamine receptor (Homo sapiens), P21728 | HEK293 TREx D1 cells, calcium flux, dopamine EC80; active compounds read low | activity change, negative = inhibition, % at 10 µM | 3.2% of 360,000 active | AID 504652, 2011; in the data active = activity change below about -30%; note: % is set by controls: 0 for no effect and ±100 for the full control effect
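Compound effects on dopamine-evoked calcium signalling were measured in tetracycline-induced HEK293 Trex D1 cells. Dopamine at EC80 followed a 180 s compound pre-read, and fluorescence was tracked kinetically for 180 s more.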
D1 PAM: Potentiators of Human D1 Dopamine Receptor: qHTS; HEK293 TREx D1 cells, calcium flux, dopamine EC20 potentiation; 0.036% of 360,000 active; potentiation, % at 10 µM; D(1A) dopamine receptor (Homo sapiens), P21728; in the data active = potentiation above about 30%; note: 0% is about no effect
TRHR enhancer: qHTS for Small Molecule Agonists and Allosteric Enhancers of Human TRH Receptor: Primary Screen for Enhancers; TRHR cells, fluo-8 calcium fluorescence, EC20 TRH enhancement; enhancement, % at 2 µM; 0.66% of 360,000 active; in the data active = enhancement above about 30%; note: 0% is about no effect
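TRHR-expressing cells loaded with fluo-8 calcium dye were read kinetically (ex 480/em 530) during compound addition, then stimulated with an EC20 of TRH (10 nM final). Enhancement of the Gq-mediated intracellular calcium response was scored.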
An asterisk follows results filed as active; / = not tested or not shown; ! = not active in a repeat. Rows were chosen to be rich in hits. Some 4.6% of all compounds tested hit in one or more screens of this group. Cut-off read from the data, not from the text of the source, unless noted: active = activation above about 30%; inactive = the rest.

SMILES | D1 agonist | TRHR agonist | D1 antag | D1 PAM | TRHR enhancer
COc1cc(NC(=O)Cc2cccs2)cc(OC)c1 | 2 | 0 | -33* | 15 | 1
Cc1c(C(=O)Nc2ccc(F)cc2)oc2ccc(S(=O)(=O)N3CCCCCC3)cc12 | 2 | 0 | 7 | -1 | -1
CCC1CCC(C(=O)NC(C(=O)Nc2cccc(OC)c2)C(C)C)CC1 (stereo unspecified) | 4 | 0 | -32* | -1 | -9
O=C(Cc1cccc(F)c1)N1CCCC(CO)(Cc2ccc(F)cc2F)C1 (stereo unspecified) | -1 | 1 | 31 | -3 | -2
CC[N+](C)(C)CC/C=C1/c2ccccc2Sc2ccc(Cl)cc21 | 0 | -1 | -17 | -3 | 4
Cc1cccc2sc(N(Cc3cccnc3)C(=O)C3COc4ccccc4O3)nc12 (stereo unspecified) | 1 | 0 | / | -1 | -5
Cc1ccc(OCc2nc(C#N)c(NCCCn3ccnc3)o2)cc1 | -1 | 0 | -10 | -6 | -3
CCc1ccccc1Nc1nn2c(=O)c3ccc(C(=O)NC(C)c4ccccc4)cc3nc2s1 (stereo unspecified) | 0 | 1 | 6 | -2 | -4
CC(=O)N1CCCc2cc(S(=O)(=O)N3CCCC(C(=O)NCc4ccccc4Cl)C3)ccc21 (stereo unspecified) | 1 | 1 | -42*! | -9 | -5
CSc1nnc(C)c(/C=C/NOCc2ccc(Cl)cc2)n1 | 2 | -1 | -12 | -3 | 4
CC(NC(=O)CSc1nc(-c2cccc(Cl)c2)nc2cc(=O)[nH]n12)c1nc2ccccc2n1C (stereo unspecified) | 5 | 0 | -17 | 0 | 0
Cc1noc(C)c1CSCC(=O)N1CCN(c2ccc(F)cc2)CC1 | 13 | 0 | -32* | -3 | 3
COc1cccc(NC(=S)N(CCCN2CCC(C)CC2)Cc2cccs2)c1 | 4 | 0 | -7 | 0 | 30*
CCOC(=O)c1sc(NC(=O)CN2C(=O)NC3(CCCCCCC3)C2=O)c(C(=O)OCC)c1C | 2 | -1 | 9 | 5 | -2
COc1ccc(C(=O)C2CCN(C(=S)NCCc3ccc(OC)c(OC)c3)CC2)cc1 | 14 | 1 | -19 | -3 | 0
Cc1cc(O)c2c(C)c(CC(=O)NCc3ccccc3Cl)c(=O)oc2c1 | 1 | 0 | -35* | -3 | 0
Cc1ccc(NC(=O)CSc2nccn2C2CCCC2)cc1 | 2 | -1 | 1 | -2 | -4
CSc1oc(-c2ccco2)nc1S(=O)(=O)c1ccccc1 | 0 | 0 | 10 | 8 | -9
COc1ccc(CC(=O)OCN2C(=O)c3ccccc3C2=O)cc1OC | 0 | 1 | -10 | 0 | -17
CCOc1ccc(C(=O)N2CCC(c3nc4ccccc4o3)CC2)cc1 | -2 | 0 | -1 | -1 | -3
CC(C)Oc1ccc(CCC(=O)NNC(=S)Nc2ccccc2)cc1 | 9 | -1 | -31* | -2 | -2
COC(=O)c1ccc(-n2c(/C=C\c3cccc(Br)c3)nc3ccccc3c2=O)cc1 | 4 | 0 | -32* | -2 | 0
COc1cc2nc(/C=C/c3ccc(N(C)C)cc3)sc2cc1SC | 554* | 85* | 12 | 35* | 6
C=CCn1ccc(=NC=C(C#N)C#N)c2ccccc21 | 31* | 17 | -6 | -12 | 0
CSc1ncc(Cl)c(C(=O)Nc2c(C(=O)c3ccc(Cl)cc3)oc3ccccc23)n1 | 3 | 0 | 1 | -1 | 47*
SMILES | D1 agonist | TRHR agonist | D1 antag | D1 PAM | TRHR enhancer
Cc1ccc(CNC(=O)C2CCN(S(=O)(=O)c3c(C)noc3/C=C/c3cccs3)CC2)cc1 | 10 | 2 | 2 | 1 | -9
COc1ccc(C(=O)Nc2ccc(S(=O)(=O)NC(C)=O)cc2)cc1[N+](=O)[O-] | 2 | 1 | 6 | -2 | 5
Cc1cc(C)c2c(=O)n(CC(=O)Nc3cccc(Cl)c3C)sc2n1 | 37* | 4 | -3 | -7 | -13
CCc1ccc(CN2CCC(n3nccc3NC(=O)c3ccccc3C)CC2)cc1 | 15 | 2 | -6 | -4 | 8
COc1ccc(Cn2c(CO)cnc2SCc2cccc(C)c2)cc1 | 10 | -1 | 6 | 2 | 8
Cc1cc(C)cc(N/C(N)=N/c2nc(C)cc(C)n2)c1 | 25 | 10 | -28 | -15 | 0
Cc1ccc(C(=O)NC2CC3CCC(C2)N3Cc2ccco2)cc1 (stereo unspecified) | 0 | 0 | -70* | -28 | 4
O=c1[nH]c2ccccc2cc1CN(CC1CCCO1)S(=O)(=O)c1ccccc1 (stereo unspecified) | -1 | 0 | -35* | -7 | -20
CC(=O)c1c(C)[nH]c(C(=O)Nc2nc(-c3ccc(Cl)cc3)cs2)c1C | 21 | 0 | -32* | -15 | 8
O=C(Nc1ccc(S(=O)(=O)N2CCN(Cc3ccccc3)CC2)cc1)c1cnccn1 | 13 | 0 | -36* | -3 | -9
Cc1nc2ccc(NC(=O)c3cc([N+](=O)[O-])cc([N+](=O)[O-])c3Cl)cc2s1 | 1 | 0 | -55* | -3 | 13
CCOC(=O)CSc1nc2sc3c(c2c(=O)n1-c1ccc(OC)cc1)CCN(C)C3 | 5 | 1 | -8 | -3 | -3
O=C1Cc2cc(NS(=O)(=O)c3ccc([N+](=O)[O-])cc3)cc3c2N1CCC3 | 1 | -1 | -32* | -2 | -2
O=C(CN1C(=O)C2C3CCC(C3)C2C1=O)OCC(=O)c1cccc([N+](=O)[O-])c1 (stereo unspecified) | 14 | 0 | -33* | -6 | -1
COc1ccccc1C(CNC(=O)CNC(=O)c1ccccc1Cl)N1CCCC1 (stereo unspecified) | 3 | 2 | -45* | -2 | 2
CCCCN(CC)CCNc1c(NC2CCN(C(=O)OCC)CC2)c(=O)c1=O | 2 | 0 | -63* | / | 8
CCN(CC)C(=O)Cn1c(=O)n(-c2ccc(Cl)c(Cl)c2)c(=O)c2c(C)c(C(=O)N(CC)CC)sc21 | -1 | 0 | 12 | 0 | -7
CCC(C)NS(=O)(=O)c1ccc(NC(=O)c2ccc([N+](=O)[O-])cc2Cl)cc1 (stereo unspecified) | 4 | 1 | -31* | -4 | -6
Cc1ccc(Cl)cc1N1CCN(C(=O)c2ccc(NC3=NC4CS(=O)(=O)CC4S3)cc2)CC1 (stereo unspecified) | 4 | 1 | -44* | -5 | -3
CCC1(C)N([O-])C(C)=C(c2ccccc2)[N+]1=O (stereo unspecified) | 0 | 4 | 1 | 0 | 1
Cc1ccc(CNC(=O)CN2C(=O)C3(SCC(=O)N3c3cc(C)cc(C)c3)c3ccccc32)cc1 (stereo unspecified) | 2 | 0 | -5 | -5 | -11
COc1ccc(Cl)cc1NC(=O)CN1CCC(n2nnc3cc(C)ccc32)CC1 | 2 | 0 | -37* | -8 | 0
CCOc1cccc(C2Oc3nc(SC)nnc3-c3ccccc3N2C(C)=O)c1OC (stereo unspecified) | -2 | 0 | 18 | 4 | 6
CCCCOc1ccc(C(=O)Nc2cccc(C)n2)cc1 | 6 | -1 | -8 | -4 | -4
